# Sa ugtP lethal: growth inhibition of ugtP-null S. aureus, primary screen, RN4220 ugtP deletion, OD600; 16 h; growth inhibition, % (test concentration not listed); 330,000 compounds, 0.54% hits; AID 1259309, 2017; in the data active means growth inhibition above about 68%;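 further: plate controls were untreated wells for no effect and antibiotic for full effect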
# RN4220 kill: growth inhibition of S. aureus RN4220, primary screen, OD600; 16 h; inhibition, % (concentration not given with the values); 330,000 compounds, 0.33% hits; AID 1259311, 2017; in the data active means inhibition above about 85%;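 further: plate controls were untreated cells for no effect and reference antibiotic for full effect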
# Vc quorum ag: inducers of Vibrio cholerae quorum light production without autoinducers, primary screen, BH1578 luxS cqsA deficient, single point. V. cholerae BH1578 lux reporter, luminescence, 6 h. AID 588436, 2011. 350,000 compounds, 0.16% hits. activation, % at 18.7 µM; in the data active means activation mostly above about 9.7%, no sharp cut-off; inconclusive means no clear call, values can overlap the other calls; inactive means mostly below about 3.7%
# CCHF vOTU inh: CCHFV vOTU protease inhibitors, primary screen, biochemical, Pep-AMC substrate, fluorescence; 370,000 compounds, 0.55% hits; Crimean-Congo hemorrhagic fever virus L polyprotein viral ovarian tumor (vOTU) protease …; inhibition, % at 11.5 µM; in the data active means inhibition above about 30%; further: 0% = vehicle wells with enzyme and 100% = no enzyme wells
# PfHsp40 yeast: rescue of yeast from PfHsp40 toxicity, primary screen, S. cerevisiae, ATP luminescence; AID 504582, 2011; S. cerevisiae expressing PfHsp40, growth rescue; growth rescue, % at 12.5 µM; 340,000 compounds, 0.68% hits; in the data active means growth rescue above about 28%, passing the limit was not always enough; inconclusive means no clear call, values can overlap the other calls;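 further: yeast W303a lacking pdr1 and pdr3 grown in galactose medium; growth measured after three days at 30 °C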
# Mtb hypoxia inh: PubChem AID 1159583; M. tuberculosis hypoxia-regulated fluorescent reporter, fluorescence; fluorescence inhibition, % (test concentration not listed); 300,000 compounds, 0.1% hits; in the data active means fluorescence inhibition mostly above about 23%, no sharp cut-off; inactive means mostly below about 17%
# Starred values were filed as active, the others as inactive; i = inactive; ? = inconclusive; nt = not tested or not shown. In the library only some 1.7% were active in any assay of this set; here they are far more common.
SMILES,Sa ugtP lethal,RN4220 kill,Vc quorum ag,CCHF vOTU inh,PfHsp40 yeast,Mtb hypoxia inh
Cc1occc1C(=O)NN=Cc1ccc(Cl)c([N+](=O)[O-])c1,-8,0,nt,nt,nt,3
COC(=O)C1=C(c2ccc(Cl)c(C(F)(F)F)c2)CC2CCC1N2C(=O)NCC1CC1 (stereo not given),-7,1,nt,nt,nt,7
COC(=O)CN1C(=O)C2C(c3ccc(C)o3)N3C(=O)CN(Cc4ccc(-c5ccccc5)cc4)C(=O)[C@@]3(C)C2C1=O (stereo not given in full),-2,4,nt,nt,nt,8
O=C(Cn1nc(-c2nn(CC(=O)c3ccccc3)c3[n+]2CCCCC3)[n+]2c1CCCCC2)c1ccccc1,6,2,-1,-6,nt,14
O=c1c2ccccc2c(C=NNS(=O)(=O)c2ccccc2)c(O)n1-c1ccccn1,-4,1,nt,nt,nt,7
N#Cc1c(NC(=O)c2ccccc2Cl)n(Cc2ccccc2)c2nc3ccccc3nc12,nt,nt,1,101*,0,nt
COc1ccc(-c2nnc(SCC(=O)Nc3ccccc3)n2C)cc1,-1,4,36*,-7,0,9
CC1CCN(S(=O)(=O)c2ccc(C(=O)NNC(=O)C3CC3)cc2)CC1,-9,-1,i,-10,124*,-5
O=C(NNc1ccc([N+](=O)[O-])cc1)c1ccccc1F,-7,2,i,-4,32*,-5
COC(=O)C1=CN(C)C=C(C(=O)OC)C1c1ccsc1,-1,2,17*,-131,0,6
CC(C)(C)c1cc(C=C(C#N)C#N)cc(C(C)(C)C)c1O,25,50,-4,2,211*,15
Cc1cc(C)c(OC2(c3ccccc3)OC(=O)c3ccccc32)c(C)c1 (stereo not given),85*,-3,0,-7,-1,16
COc1cc(N=Nc2ccc3ccccc3c2)ccc1O,94*,6,0,0,153*,-3
CC1COC(=O)C(Cc2ccc(F)cc2)CCC=CCC(CC(=O)NC(CO)Cc2ccccc2)C(=O)N1 (stereo not given),4,3,nt,nt,nt,4
COc1ccc(CNc2nc3ccccc3n2CCN2CCCCC2)cc1,-4,3,-1,-3,0,9
Cc1ccc(-c2cc(C(=O)N3CCN(c4ccccc4O)CC3)c3ccccc3n2)o1,-6,5,i,-42,137*,5
O=C(Cc1ccc(-c2ccccc2)cc1)N1CCOCC1,11,1,i,0,0,nt
CC1=C(C)/C(=N\OS(=O)(=O)c2ccc(C)cc2)C=CC1=O,nt,nt,0,-20,424*,nt
CCOc1cc(C2C(C(=O)c3ccc(C)o3)=C(O)C(=O)N2CCc2ccccc2)ccc1O (stereo not given),48,18,-1,22,77*,3
CC1(c2ccc3ccccc3c2)NC(=O)N(CC(=O)NCc2cccs2)C1=O (stereo not given),0,5,i,6,0,13
NCCCCC1CN=C(N)N1CCC12CC3CC(CC(C3)C1)C2 (stereo not given),1,3,nt,nt,nt,0
CCOC(=O)/C(C=Nc1cc(C)nn1-c1ccccc1)=C(\C)O,0,7,nt,nt,nt,13
Cc1cc(C)nc(SCc2cc(=O)c(OC(=O)c3ccc(S(=O)(=O)N(C)C)cc3)co2)n1,11,8,0,3,90*,-9
COc1ccc(OC)c(N/C(=N\C(=S)Nc2ccccc2)Nc2nc(C)cc(C)n2)c1,-23,0,nt,nt,nt,12
COc1ccc(Nc2nc(N)c(C(=O)c3ccc(F)cc3)s2)cc1,nt,nt,i,-6,34*,nt
SMILES,Sa ugtP lethal,RN4220 kill,Vc quorum ag,CCHF vOTU inh,PfHsp40 yeast,Mtb hypoxia inh
CCCCCCCCOC(=O)C1=C(C)Nc2nnnn2C1c1cccs1 (stereo not given),49,-1,i,25,76*,-1
Cc1ccc(-n2nnnc2C(Cl)(Cl)c2nnnn2-c2ccc(C)cc2)cc1,100*,100*,-1,-4,-1,10
Oc1cc(-c2cccnc2)cc2cccnc12,100*,100*,i,-6,3,3
CN(N=Cc1cc(Cl)cc(Cl)c1O)C(=S)NC(C)(C)C,100*,100*,nt,nt,nt,13
Cc1ccc(/C=C2\C(=O)Nc3ccccc32)o1,100*,60,-1,11,0,-4
Cc1ccc(C(=O)C(SC(C)(C)C)n2cncn2)cc1 (stereo not given),1,-1,1,-4,467*,6
Cc1cnccc1CN(C)Cc1cn(C)nc1-c1cccc(Cl)c1,4,5,-1,-13,-1,6
CC/C(=C\C=C\[C@@H]1C=C[C@@H]2CCC[C@H]2[C@@H]1C(=O)c1ccc[nH]1)[C@@H]1O[C@@H]([C@@H](C)C(=O)O)CC[C@@H]1C,99*,100*,i,nt,nt,10
COc1ccccc1C(=O)Nc1ccc2ccccc2c1,3,0,-1,16,4,17
COc1cc2c(cc1O)CCC1C2CC[C@]2(C)C(O)CCC12 (stereo not given in full),-2,6,nt,nt,nt,2
CN(C)C=NC(=S)Nc1ccc(Br)cc1F,17,15,nt,nt,nt,-2
Cc1cc(C)c(NC(=O)c2cc3c(nc4sccn43)s2)c(C)c1,-6,5,i,5,66*,4
O=C(CSc1ccc(-c2ccccn2)nn1)NC1CCCCC1,0,5,i,2,320*,13
O=C(Nc1cccc(-c2csc(Nc3cccc(C(F)(F)F)c3)n2)c1)c1ccccc1,nt,nt,-1,27,4,nt
Cc1ccc(-n2c(O)c(C=Nc3ccccc3N)c(=O)[nH]c2=O)cc1C,-1,0,0,22,40*,nt
Cc1ccc(C(=O)NN=Cc2ccc3c(c2)OCO3)o1,2,-1,nt,nt,nt,1
CC=CC(=O)Nc1cccc(C2=NOC3(C2)CC(C(N)=O)N(C(=O)Cc2ccc([N+](=O)[O-])cc2)C3)c1 (stereo not given),-3,1,nt,nt,nt,-5
O=C(CSc1nnc(CNC(=O)c2cccs2)o1)NCC1CCCO1 (stereo not given),11,4,i,1,-1,14
Oc1ccccc1N=Cc1ccc[nH]1,-1,12,-1,15,55*,81*
Cn1c(CC(=O)NNC(=O)c2cccnc2)nc2ccccc21,-1,0,20*,-5,1,1
CCOC1OC(C(=O)NCc2nc3ccccc3[nH]2)=CC(c2csc3ccccc23)C1CCCO (stereo not given),7,-7,nt,nt,nt,7
CC(NC(=O)c1nc[nH]c1C(=O)NCc1ccc(CNC(=O)OC(C)(C)C)cc1)C(=O)OCc1ccccc1 (stereo not given),6,5,nt,nt,nt,0
CC(C)NC(=O)c1sc2nc3c(c(-c4cccs4)c2c1N)CN(C)CC3,nt,nt,0,17,1,nt
COc1cc(OC)cc(-c2sc3ccc(OC)cc3c2-c2ccc(O)cc2)c1,100*,99*,i,5,?,7
COc1ccc(Oc2c(-c3ccc(O)cc3O)n[nH]c2C)cc1,-13,0,-1,1,0,6
